The source of these data is ChEMBL document CHEMBL3988442, “University of Dundee, Small-Polar-MMV Screening Library” (2021).

Among all 48,000 compounds or so, about 13,000 (27%) showed an effect of 50% or more. This is one part of the list.

For the test, the system named is Wolbachia pipientis. Kind of test: Anti-Wolbachia Cell-Based Screen. The test is classed as functional. Set-up: scale not given: in the data most compounds retested in dose-response had high values. The conditions noted are these: 5 µM.
Take `O=C(c1ccccc1N1CCOCC1)N1CCCC(n2cccn2)C1` (stereo not drawn): the “Percent Effect” value came out at -2.451%.
The value for `Cc1cc(=O)n(CC(=O)Nc2ccc(C(N)=O)cc2)nc1C` was 4.74%.
With `COCCCN(C)c1nc(-c2ccncc2)nc2c1CCN(C(C)=O)C2`, the “Percent Effect” value is 7.228%.
In the case of `CCCN1CCC(N2CCN(c3cccc(C)n3)CC2)CC1`, the “Percent Effect” value was 3.962%.
The value for `Cc1c(Cl)cccc1OCC(=O)NC1(C#N)CCSC1` (stereo not drawn) was -5.269%.
On to `O=C(C1COc2ccccc2C1)N(CCO)Cc1ccccc1` (stereo not drawn), for which the “Percent Effect” value was determined as 3.539%.
With `COc1cccc(CN2C[C@H]3CCNCC[C@H]3S2(=O)=O)c1`, the “Percent Effect” value was 18.94%.
Consider `Cc1ccc(CN2CCC3(CC2)C(=O)N(CC(C)C)CCN3C)s1.O=C(O)C(F)(F)F.O=C(O)C(F)(F)F`, for which the “Percent Effect” value is 102.6%.
On to `CCn1nc(C(=O)N2CCNCC2C(=O)Nc2ccc(C)nc2)cc1C` (stereo not drawn), for which the “Percent Effect” value is recorded as -9.898%.
The value for `CCN1CCN(C(=O)C(C)N2CCc3cncnc3C2)CC1` (stereo not drawn) was 4.565%.
As to `O=C(c1cccnc1O)N1CCC2(CCCO2)CC1`, the “Percent Effect” value is reported as -3.936%.
With `Cc1nc[nH]c1CN1CCN(C(=O)CCC(F)(F)F)[C@H]2CS(=O)(=O)C[C@H]21` the figure was 0%; with `CC(C(=O)Nc1ccc(C#N)cc1)N1CCc2ccccc21` (stereo not drawn), -0.338%.
With `O=C(c1ccnnc1)N1C[C@H]2CCC[C@@H](OCc3cccnc3)[C@@H]2C1`, the “Percent Effect” value turned out to be -7.774%.
The value for `COC(=O)c1ccc(C(=O)NCC2(O)CCOCC2)cc1` was 130.4%; that for `Cn1c(NC(=O)CNC(=O)C2CCCC2)nc2cc(Cl)ccc21` was 10.58%; that for `O=C1CC(N(C(=O)c2ccc(Oc3ccccc3)cc2)C2CC2)C(=O)N1` (stereo not drawn) was -10.84%.
With `O=C1CC(CNc2cncc(Br)c2)c2ccccc2N1` (stereo not drawn) the figure was 11.7%; with `O=C(O)C(F)(F)F.O=C1CC2(CCCCN2C(=O)c2ccco2)CN1c1cccnc1` (stereo not drawn), 3.429%; with `CCS(=O)(=O)NC[C@]12COC[C@H]1CN(Cc1ccsc1)C2.O=C(O)C(F)(F)F`, -7.396%.
With `O=S(=O)(NCCc1c[nH]c2cc(F)ccc12)C1CCOC1` (stereo not drawn), the “Percent Effect” value is recorded as 22.23%.
For the compound `CCS(=O)(=O)CCN1CCN(C(C)c2cccnc2)CC1` (stereo not drawn), the “Percent Effect” value is 4.9%.
Take `O=C(C1CCCO1)N1CCCn2c(nnc2Cn2cccc2)C1` (stereo not drawn): the “Percent Effect” value is listed as -19.79%.
Turning to `CN(Cc1cccc(O)c1)CC1CCCN(CCc2ccc(Cl)cc2)C1` (stereo not drawn), the “Percent Effect” value is reported as 2.569%.
Regarding `CCNC(=O)C1CCCN(c2ccc(C#N)cc2C(F)(F)F)C1` (stereo not drawn), the “Percent Effect” value was determined as -8.319%.
With `Cc1cnccc1NCCn1ccnc1C1CCCCC1` the figure was 3.788%.
Take `CCc1nc2ccccc2c(=O)n1CC1(O)CCN(C(=O)COC)CC1.Cl`: the “Percent Effect” value was 76.81%.
As for `CCn1ncc2c1C(COC)N(C(=O)CCc1ccccc1)CC2.O=C(O)C(F)(F)F` (stereo not drawn), the “Percent Effect” value was 87.3%.
Take `Cn1cnc(S(=O)(=O)N2CC3(CCN(c4ccccc4)C3)C2)c1.O=C(O)C(F)(F)F`: the “Percent Effect” value was found to be 94.4%.
As to `Cn1cc(S(=O)(=O)NC(CO)Cc2c[nH]c3ccccc23)cn1` (stereo not drawn), the “Percent Effect” value came out at -17.12%.
With `COc1cccc(CCNC(=O)NC(C)C)c1O`, the “Percent Effect” value amounted to -0.2442%.
Regarding `Fc1cccc(-c2c[nH]c([C@@H]3COCCN3C3CCOCC3)n2)c1`, the “Percent Effect” value is on record as 5.513%.
Consider `Cn1ccnc1CN1C[C@H](N2CCOCC2)[C@@H]2OCCC[C@@H]21.O=C(O)C(F)(F)F.O=C(O)C(F)(F)F.O=C(O)C(F)(F)F`, for which the “Percent Effect” value is listed as -9.409%.
Take `Cc1ccccc1C(=O)NCCC(=O)NS(=O)(=O)c1cccnc1`: the “Percent Effect” value is listed as -14.99%.
For the compound `CN1CC[C@]2(CN(C(=O)c3ccc[nH]3)C[C@H]2c2ccccc2)C1=O`, the “Percent Effect” value is on record as -8.445%.
With `O=C(CCOc1ccc(F)cc1)N1CCCC1Cn1cccn1` (stereo not drawn), the “Percent Effect” value is given as 126.4%.
Turning to `Cc1nnc(NCc2cccc(OCc3ccccn3)c2)c(C#N)c1C`, the “Percent Effect” value came to 115.9%.
As to `O=C1CCN(Cc2cnc3c(-c4ccccc4)cnn3c2)CCN1`, the “Percent Effect” value is given as 2.207%.
For the compound `Cn1ccc2c(cnc3nc(-c4ccncc4)nn32)c1=O`, the “Percent Effect” value came out at 109.5%.
Take `CNc1cccc(C2CCCN(C(C)=O)C2)n1` (stereo not drawn): the “Percent Effect” value is recorded as 2.608%.
For `COc1c(NS(=O)(=O)c2ccc(F)c(C)c2)c(C)nn1C`, the “Percent Effect” value is given as 6.685%.
As for `CN(CC(=O)N1CC(C)(C)[C@](O)(C2CC2)C1)Cc1cccnc1`, the “Percent Effect” value is -2.465%.
The value for `CCNC(c1cccnc1)c1ccc(F)cc1F` (stereo not drawn) was 101.5%; that for `NCC1Cc2cc(-c3cncc(C(=O)N4CCCCC4)n3)cc(F)c2O1` (stereo not drawn) was -1.954%.
With `CCOc1ccc(CNC(=O)N2CCCC(CO)C2)cc1F` (stereo not drawn), the “Percent Effect” value was 1.945%.
For `COc1ccc(C(N)=O)cc1NCc1noc(-c2ccsc2)n1`, the “Percent Effect” value is 0.901%.
For the compound `CC(C)Oc1ccccc1C(=O)NC1CC(=O)N(CC(F)(F)F)C1` (stereo not drawn), the “Percent Effect” value was -7.447%.
With `CNC(=O)COc1cccc(CNCc2c(C)noc2C)c1`, the “Percent Effect” value is given as -88.14%.
Turning to `CCn1cc(CN2CCCN(C(=O)C3(C)CCOCC3)CC2)cn1`, the “Percent Effect” value is listed as 8.44%.
With `Cc1noc(C(C)N2CCN(CCc3ccncc3)CC2)n1` (stereo not drawn) the figure was -4.658%; with `CN(Cc1nc2c(cnn2C)c(=O)[nH]1)Cc1ccccc1Cl`, -1.712%; with `O=C(O)c1ccccc1-c1ccc(CN2CCC(CO)C2)cn1` (stereo not drawn), 95.58%.
`Cc1cc(C)n(C2CCCN(C(=O)c3cc(C(N)=O)cs3)C2)n1` (stereo not drawn): the “Percent Effect” value stood at 143.1%.
Regarding `COc1cc2nc3n(c(=O)c2cc1OC)CCN(C(=O)C1CC1)CC3`, the “Percent Effect” value came to 109.5%.
Consider `Cc1cc(NC(=O)CCN2CCCC2Cn2cncn2)no1` (stereo not drawn), for which the “Percent Effect” value is reported as 7.653%.
With `O=C(NS(=O)(=O)c1ccc(F)c(F)c1)c1cscn1` the figure was 8.824%.
Turning to `CC(NC(=O)N1CCC2(C1)OCCO2)c1ccc(F)cc1Cl` (stereo not drawn), the “Percent Effect” value was -14.1%.
Consider `Cc1cc(C)c(C#N)c(NCCSc2nncn2C)n1`, for which the “Percent Effect” value came out at 98.82%.
The value for `CCCNS(=O)(=O)Cc1ccc(Br)cc1` was -14.67%; that for `Cc1nc(NC(=O)COCC2CC2)ccc1Br` was -7.033%; that for `CCn1ncc2c1C(COC)CN(S(=O)(=O)N(C)C)C2.O=C(O)C(F)(F)F` (stereo not drawn) was -1.525%.
With `CC(C)c1cc(C(=O)N2CCN(c3cccc(C(=O)O)c3)CC2)n(C)n1` the figure was 1.445%.
The value for `COc1ccc(OC)c(NC(=O)c2c(C)cn(C)c2CC(=O)O)c1` was 111%; that for `CN(C)C(=O)N1CCOCC2(CCN(c3ncccn3)C2)C1.O=C(O)C(F)(F)F` (stereo not drawn) was -1.009%; that for `Cc1cc(C)n(CC(=O)NC(Cc2ccsc2)c2ccccn2)c(=O)n1.Cl` (stereo not drawn) was -15.12%.
With `Cc1sc(-c2ccco2)nc1C(=O)N(CC(N)=O)C1CCCC1`, the “Percent Effect” value is recorded as -7.156%.
The value for `CCn1cnnc1CCNC(=O)c1ccc(F)c(Br)c1` was -6.891%.
In the case of `CC1=C[C@@H](CC#N)[C@H](C(C)C)C[C@H]1CC(=O)N1CCN(C)CC1`, the “Percent Effect” value is 13.63%.
For `Cc1cc(CN2CCCC2)cc(Oc2ccc(C(F)(F)F)cn2)c1`, the “Percent Effect” value is reported as 9.077%.
With `CC(=O)N1C[C@H](NS(=O)(=O)N2CCOCC2)[C@@H](c2ccc(C)o2)C1` the figure was -11.37%.
`CN1[C@@H](C(=O)NCC2CC2)C[C@@H]2CN(Cc3ccoc3)C[C@@H]21`: the “Percent Effect” value is 87.47%.
Consider `Cc1nc(O)c2nnn(C[C@H]3CCCN3C(=O)CCC3CCCC3)c2n1`, for which the “Percent Effect” value is reported as 2.096%.
With `CC(C)S(=O)(=O)CCN1CCN(C(C#N)c2ccccc2)CC1` (stereo not drawn), the “Percent Effect” value stood at 88.63%.
Take `Cc1nc(C2CCCN(C(=O)c3sccc3C3CC3)C2)no1` (stereo not drawn): the “Percent Effect” value was -10.65%.
Regarding `CSCCCN1CCCC1c1noc(C)n1` (stereo not drawn), the “Percent Effect” value is listed as -3.652%.
For `Cn1ccnc1CC1CCCN(C(=O)Cc2ccccc2)C1` (stereo not drawn), the “Percent Effect” value is 107.6%.
For `Cc1nn(C)c(Cl)c1C1CCCN1C(=O)CCNc1ncccn1` (stereo not drawn), the “Percent Effect” value is reported as 95.62%.
In the case of `CN(C(=O)c1cccc(C(=O)NCC(F)(F)F)c1)c1ccccc1`, the “Percent Effect” value is given as -5.375%.
Take `CC(C)n1ccnc1CN1CCCN(C(=O)COC2CCCC2)CC1`: the “Percent Effect” value is -4.301%.
On to `COc1cc(N(C)Cc2cccc(-n3cccn3)c2)nc(N)n1`, for which the “Percent Effect” value was -41.52%.
Consider `Cc1cnc(C)c(N2CCC(c3nccn3Cc3cscn3)CC2)n1`, for which the “Percent Effect” value is 32.35%.
With `CCOCCN(C)C(c1cccnc1)c1ccc(F)cc1F` (stereo not drawn) the figure was -0.1699%; with `CC(C)c1n[nH]c(C2CN(CC(=O)N(C)Cc3ccco3)CCO2)n1` (stereo not drawn), -2.203%.
With `CN1CCCCC12CCN(C(=O)c1cccn1C)CC2.O=C(O)C(F)(F)F`, the “Percent Effect” value worked out at -9.83%.
Consider `CC(=O)N1CCCN(S(=O)(=O)c2cc3ccccc3o2)CC1`, for which the “Percent Effect” value is given as -15.12%.
`CC(CNC(=O)Nc1cn[nH]c1)N1CCOCC1` (stereo not drawn): the “Percent Effect” value is recorded as 3.391%.
Take `O=C(c1coc(COc2ccccc2F)n1)N1CCCO1`: the “Percent Effect” value is listed as 104.9%.
As for `Cc1cccc(N2CCOCC3(C2)CN(c2ccccc2)C(=O)CO3)n1.O=C(O)C(F)(F)F` (stereo not drawn), the “Percent Effect” value is listed as 109.1%.
With `Cc1nc(CC(=O)NCc2csc(N3CCCC3)n2)cs1` the figure was 17.94%; with `Cc1cnn(CC2CCCCN2Cc2ncc(C(C)(C)C)o2)c1` (stereo not drawn), 103.7%.
Turning to `Cc1nn(C)c(C)c1C1CCCN1Cc1nc(N)c2ccccc2n1` (stereo not drawn), the “Percent Effect” value is 120.3%.
With `CC(O)CN1CCC(CN(C)Cc2cccc(C#N)c2)CC1` (stereo not drawn) the figure was -3.336%; with `CN(Cc1cccc2cnccc12)C(=O)CCc1n[nH]c2c1CCCC2`, 113.4%; with `O=C(O)C(F)(F)F.O=C(O)C(F)(F)F.c1snnc1CN1C[C@H]2CCC[C@@H](CN3CCOCC3)[C@H]2C1`, 4.838%.
Regarding `Cn1ccnc1-c1noc(NCc2ccc(Cl)cc2)n1`, the “Percent Effect” value was 9.491%.
`Cc1nc(NCCSc2cnn[nH]2)c2cccnc2n1`: the “Percent Effect” value is listed as 2.11%.
On to `Cc1nc(-c2cnn(C)c2)sc1C(=O)NCc1cccc(CN(C)C)c1`, for which the “Percent Effect” value is 4.14%.
With `CN(C)c1ncc(-c2cncnc2)c(C2CNCCO2)n1.Cl` (stereo not drawn) the figure was 130%.
In the case of `COc1ccccc1CCN[C@@H]1c2ccccc2C2(CCNCC2)[C@H]1O`, the “Percent Effect” value is -1.43%.
On to `Cc1nc(CN2C[C@@H]3CN(C(=O)[C@H]4CCCO4)C[C@@H]3C2=O)cs1.O=C(O)C(F)(F)F`, for which the “Percent Effect” value was -7.059%.
In the case of `CCN1CC(C(=O)N2CCc3cc(C(=O)N(C)C)n(C)c3C2)CCC1=O` (stereo not drawn), the “Percent Effect” value is 22.54%.
On to `CN(C)Cc1cc(-c2nccn2CCc2cccnc2)ccc1O`, for which the “Percent Effect” value came to -8.952%.
On to `CC(C)CNC(=O)C[S+]([O-])Cc1csc(C2CCCCC2)n1` (stereo not drawn), for which the “Percent Effect” value was -4.765%.
